The supplement of paper PMC3334620
Whole data set: some 33,000 sequences, median “E-score (-0.5 to 0.5)” near -0.012, cut for the highest 2% near 0.27. Many of the other results were omitted from the sample, so the highest values are more common in it than they were.

biological target: T1, Vhr1 (UniProt P40522); test: PBM E-score (8-mer binding enrichment) (E-score (-0.5 to 0.5)); higher = stronger / more preferred TF binding; conditions: protein concentration: 200 nM; construct: GST-full length
T1 sequence: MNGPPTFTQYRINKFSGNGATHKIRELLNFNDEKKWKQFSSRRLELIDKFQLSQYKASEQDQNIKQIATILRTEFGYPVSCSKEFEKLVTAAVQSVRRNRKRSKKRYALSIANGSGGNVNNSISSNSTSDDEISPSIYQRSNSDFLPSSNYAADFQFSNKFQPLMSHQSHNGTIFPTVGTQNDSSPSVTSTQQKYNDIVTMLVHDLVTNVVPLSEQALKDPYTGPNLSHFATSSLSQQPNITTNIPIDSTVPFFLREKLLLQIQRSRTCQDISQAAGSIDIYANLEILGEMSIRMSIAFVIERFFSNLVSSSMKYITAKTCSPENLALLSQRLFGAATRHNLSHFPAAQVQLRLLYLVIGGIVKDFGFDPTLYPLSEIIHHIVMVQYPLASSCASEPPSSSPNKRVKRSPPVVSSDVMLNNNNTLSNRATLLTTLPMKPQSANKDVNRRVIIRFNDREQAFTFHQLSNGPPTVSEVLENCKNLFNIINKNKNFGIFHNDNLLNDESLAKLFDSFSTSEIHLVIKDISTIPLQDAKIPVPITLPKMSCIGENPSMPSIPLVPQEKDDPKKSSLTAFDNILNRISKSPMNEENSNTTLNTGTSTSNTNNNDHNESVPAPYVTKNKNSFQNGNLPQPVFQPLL
Experimental: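 Universal 'all 10-mer' protein binding microarrays (Agilent AMADID 015681) probed with GST-tagged S. cerevisiae TFs (full-length or DBD) made by in vitro transcription/translation (PURExpress), about 100-200 nM. Bound TF was detected with fluorescent anti-GST. Each ungapped 8-mer (which stands for itself and its reverse complement) is scored by the PBM enrichment score (E-score), a modified Wilcoxon-Mann-Whitney statistic from -0.5 to +0.5, computed with the Universal PBM Analysis Suite. Scale: above 0.35 generally sequence-specific binding.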

Question: Which “PBM E-score” value does the source give for CACGCGTC here?
Answer: 0.275

Question: With CAAGATAA as the sequence, how does the “PBM E-score” value read?
Answer: 0.0275

Question: Which “PBM E-score” value does the source give for ACCTGACC here?
Answer: 0.11

Question: With GATGAATC as the sequence, how does the “PBM E-score” value read?
Answer: 0.249

Question: ATCACTCA was tested. Which “PBM E-score” value did it give?
Answer: 0.234

Question: Which “PBM E-score” value does the source give for ATGACTCG here?
Answer: 0.457

Question: Which “PBM E-score” value does the source give for CAATCATC here?
Answer: 0.284

Question: Which “PBM E-score” value does the source give for ACTTCTGG here?
Answer: -0.04

Question: AATGACGC was tested. Which “PBM E-score” value did it give?
Answer: 0.00169

Question: With GGACTCCC as the sequence, how does the “PBM E-score” value read?
Answer: 0.0918

Question: ATGACTTA was tested. Which “PBM E-score” value did it give?
Answer: 0.349

Question: How did the “PBM E-score” value turn out when CGTGCTAA was run?
Answer: -0.201

Question: AACAGCAT was tested. Which “PBM E-score” value did it give?
Answer: 0.0405

Question: CATCGATC was tested. Which “PBM E-score” value did it give?
Answer: 0.016

Question: ATCCAATA was tested. Which “PBM E-score” value did it give?
Answer: 0.135

Question: With GCCCCACC as the sequence, how does the “PBM E-score” value read?
Answer: 0.265

Question: TCGACTCA was tested. Which “PBM E-score” value did it give?
Answer: 0.349

Question: For CCACTCAG, which “PBM E-score” value is on record?
Answer: 0.0902

Question: ATTACTCG was tested. Which “PBM E-score” value did it give?
Answer: 0.198

Question: For ACTACCAT, which “PBM E-score” value is on record?
Answer: 0.278

Question: How did the “PBM E-score” value turn out when AAGGGGCG was run?
Answer: -0.0512

Question: Which “PBM E-score” value does the source give for ACGGTCAC here?
Answer: -0.0582

Question: How did the “PBM E-score” value turn out when CATGCATG was run?
Answer: 0.117

Question: How did the “PBM E-score” value turn out when GAAGAAAA was run?
Answer: -0.221

Question: Which “PBM E-score” value does the source give for CATGACAA here?
Answer: 0.0092

Question: For CAATCAGA, which “PBM E-score” value is on record?
Answer: -0.0178

Question: With CCCGCGGC as the sequence, how does the “PBM E-score” value read?
Answer: 0.272

Question: How did the “PBM E-score” value turn out when GCGGTCAC was run?
Answer: -0.00992

Question: For AGGACTGA, which “PBM E-score” value is on record?
Answer: -0.143

Question: GACGACGC was tested. Which “PBM E-score” value did it give?
Answer: -0.049

Question: GTTGAGTA was tested. Which “PBM E-score” value did it give?
Answer: 0.147

Question: For CCCATGAG, which “PBM E-score” value is on record?
Answer: 0.227

Question: Which “PBM E-score” value does the source give for ATATCTGC here?
Answer: 0.104

Question: With CAAGTCAA as the sequence, how does the “PBM E-score” value read?
Answer: -0.0643

Question: How did the “PBM E-score” value turn out when TGCACGCA was run?
Answer: -0.0577

Question: With AAGAAGCT as the sequence, how does the “PBM E-score” value read?
Answer: -0.191

Question: For GAGCGAAA, which “PBM E-score” value is on record?
Answer: 0.0518

Question: With CTGGAGTA as the sequence, how does the “PBM E-score” value read?
Answer: -0.0097

Question: Which “PBM E-score” value does the source give for AAAGAATG here?
Answer: 0.0281

Question: Which “PBM E-score” value does the source give for CGCTCCCC here?
Answer: -0.16

Question: GCAGTCAA was tested. Which “PBM E-score” value did it give?
Answer: 0.0401

Question: Which “PBM E-score” value does the source give for CCTTGACC here?
Answer: -0.111

Question: With CGACTCAC as the sequence, how does the “PBM E-score” value read?
Answer: 0.448

Question: AAGTCGCA was tested. Which “PBM E-score” value did it give?
Answer: 0.173

Question: Which “PBM E-score” value does the source give for ACTGAGTA here?
Answer: 0.263

Question: GAGCACTA was tested. Which “PBM E-score” value did it give?
Answer: 0.0167

Question: Which “PBM E-score” value does the source give for ACTCATTG here?
Answer: 0.196

Question: GAGGCAAC was tested. Which “PBM E-score” value did it give?
Answer: -0.172

Question: For AGTAGTTC, which “PBM E-score” value is on record?
Answer: 0.108

Question: For CACTAATC, which “PBM E-score” value is on record?
Answer: 0.19

Question: For GTGTGCGA, which “PBM E-score” value is on record?
Answer: 0.0262

Question: For ATACATAC, which “PBM E-score” value is on record?
Answer: 0.293

Question: With GATTTTGA as the sequence, how does the “PBM E-score” value read?
Answer: 0.0345

Question: For CGAGTCGA, which “PBM E-score” value is on record?
Answer: 0.224

Question: With ACTATGTA as the sequence, how does the “PBM E-score” value read?
Answer: 0.207

Question: With AACGTCAA as the sequence, how does the “PBM E-score” value read?
Answer: -0.269

Question: With ACCGACTC as the sequence, how does the “PBM E-score” value read?
Answer: 0.34

Question: How did the “PBM E-score” value turn out when ACTTGGCG was run?
Answer: 0.0405

Question: Which “PBM E-score” value does the source give for ACTCATCT here?
Answer: 0.199

Question: How did the “PBM E-score” value turn out when CCTGATTA was run?
Answer: 0.158

Question: Which “PBM E-score” value does the source give for CTATTGGA here?
Answer: -0.0419

Question: How did the “PBM E-score” value turn out when GCTTTATA was run?
Answer: -0.261

Question: CGTTTCAG was tested. Which “PBM E-score” value did it give?
Answer: -0.0522

Question: ATGACTAC was tested. Which “PBM E-score” value did it give?
Answer: 0.462

Question: For CGGACTAC, which “PBM E-score” value is on record?
Answer: 0.0519

Question: Which “PBM E-score” value does the source give for ACCCTCCT here?
Answer: -0.116

Question: How did the “PBM E-score” value turn out when AATGAGTC was run?
Answer: 0.426

Question: CATCATAA was tested. Which “PBM E-score” value did it give?
Answer: 0.133

Question: Which “PBM E-score” value does the source give for GCTTAGGA here?
Answer: -0.0935

Question: Which “PBM E-score” value does the source give for ACGGGTCA here?
Answer: -0.077

Question: CATCATCA was tested. Which “PBM E-score” value did it give?
Answer: -0.0217

Question: CTCACCAA was tested. Which “PBM E-score” value did it give?
Answer: 0.265

Question: AGAGTCAA was tested. Which “PBM E-score” value did it give?
Answer: 0.112

Question: How did the “PBM E-score” value turn out when ACTCGGAG was run?
Answer: 0.29

Question: CATGAGCC was tested. Which “PBM E-score” value did it give?
Answer: 0.159

Question: With ATGCAGTA as the sequence, how does the “PBM E-score” value read?
Answer: 0.0873

Question: How did the “PBM E-score” value turn out when AAGTCACG was run?
Answer: 0.336

Question: For ACGATTCA, which “PBM E-score” value is on record?
Answer: 0.112

Question: How did the “PBM E-score” value turn out when CCCCCTCC was run?
Answer: -0.0898

Question: How did the “PBM E-score” value turn out when CACACATA was run?
Answer: 0.204

Question: Which “PBM E-score” value does the source give for ACTGCGAG here?
Answer: 0.0985

Question: Which “PBM E-score” value does the source give for CGGTAGAC here?
Answer: -0.00049

Question: Which “PBM E-score” value does the source give for ACCGCCCT here?
Answer: -0.0373

Question: How did the “PBM E-score” value turn out when ATCCGGAC was run?
Answer: -0.192

Question: With CTTTCAAC as the sequence, how does the “PBM E-score” value read?
Answer: -0.128

Question: How did the “PBM E-score” value turn out when AACCAATT was run?
Answer: 0.0547

Question: How did the “PBM E-score” value turn out when AATGGGTA was run?
Answer: 0.0928

Question: AGCAAGGG was tested. Which “PBM E-score” value did it give?
Answer: -0.0155

Question: With AGAGTCAT as the sequence, how does the “PBM E-score” value read?
Answer: 0.45

Question: ACGAATCT was tested. Which “PBM E-score” value did it give?
Answer: -0.0246

Question: Which “PBM E-score” value does the source give for ATACATAT here?
Answer: 0.367

Question: For ACAATATC, which “PBM E-score” value is on record?
Answer: 0.0645

Question: With CCTCATCC as the sequence, how does the “PBM E-score” value read?
Answer: -0.182

Question: AAATAGTC was tested. Which “PBM E-score” value did it give?
Answer: 0.0418

Question: With ATTCATTC as the sequence, how does the “PBM E-score” value read?
Answer: 0.165

Question: CTATATAC was tested. Which “PBM E-score” value did it give?
Answer: 0.241

Question: How did the “PBM E-score” value turn out when GTACAAAA was run?
Answer: -0.0126

Question: How did the “PBM E-score” value turn out when ACACATAC was run?
Answer: 0.29

Question: With CGAGAGCG as the sequence, how does the “PBM E-score” value read?
Answer: -0.118

Question: ACTGACTC was tested. Which “PBM E-score” value did it give?
Answer: 0.421
